Measurements reported in the supplement of paper PMC10720658.
± gives the standard deviation of the averaged measurements.

test system: AEK1 (Tb927.3.2440); test: percent reduction in TR-FRET probe signal relative to DMSO control; higher = stronger displacement of ATP-site probe (binding); settings: 1 µM; incubation time 1 h

Compound | percent reduction in TR-FRET probe signal [%]
C[C@H](Nc1ncnc2[nH]cnc12)c1cc2ccc(F)cc2nc1-c1ccccn1 | -3.52 ± 7.7
Cc1c[nH]c(-c2cnc(NCCNc3ccc(C#N)cn3)nc2-c2ccc(Cl)cc2Cl)n1.Cl | -2.62 ± 8.5
O=C(NCc1ccccc1)c1csc(Nc2ccncn2)n1 [Thiazovivin] | 10.4 ± 11
CCc1ccc(/C=C2/SC(=S)NC2=O)cc1 | -1.24 ± 9.7
C[C@@H]1COCCN1c1cc(C2(S(C)(=O)=O)CC2)nc(-c2cccc3[nH]ccc23)n1 | 0.253 ± 7.1
O=C1Nc2cc(Br)ccc2/C1=C1/Nc2ccccc2/C1=N\O | 2.19 ± 11
Cn1ncc(Cl)c1-c1cc(C(=O)N[C@H](CN)Cc2ccc(F)c(F)c2)oc1Cl | 33.2 ± 9.4
COc1cc(-c2cc(-c3ccc(N4CCNCC4)cc3)cnc2C)cc(OC)c1OC | -4.94 ± 0.48
C[C@@]1(C(=O)Nc2ccc(F)nc2)CCCN1c1nc(Nc2cc(C3CC3)[nH]n2)c2cccn2n1 | 23.1 ± 8.1
COc1cc2nccc(Oc3ccc(NC(=O)Nc4cc(C)on4)c(Cl)c3)c2cc1OC [Tivozanib (AV-951)] | -2.48 ± 4.1
COc1ccc(-c2ccc3ncc4c(c3c2)n(-c2ccc(N3CCNCC3)c(C(F)(F)F)c2)c(=O)n4C)cn1.O=C(O)/C=C\C(=O)O | -5.09 ± 8.7
CCCCCCCCCCCCCCCc1cccc(O)c1C(=O)O [Anacardic Acid] | 19.2 ± 19
O=C(c1ccc(F)c(F)c1Nc1ccc(I)cc1F)N1CC(O)([C@@H]2CCCCN2)C1 [Cobimetinib (GDC-0973, RG7420)] | 2.36 ± 13
Cc1cnc(NC(=O)Nc2cc(Br)c(C)cc2OC[C@@H]2CNCCO2)cn1 | 9.29 ± 6.3
N#CC[C@H](C1CCCC1)n1cc(-c2ncnc3[nH]ccc23)cn1 | 22.6 ± 7.6
C[C@@H]1CCN(C(=O)CC#N)C[C@@H]1N(C)c1ncnc2[nH]ccc12.O=C(O)CC(O)(CC(=O)O)C(=O)O | -1.47 ± 8.1
NC1(Cc2ccc(Cl)cc2)CCN(c2ncnc3[nH]ccc23)CC1 | 2.05 ± 3.4
CC[C@@H]1C(=O)N(C)c2cnc(Nc3ccc(C(=O)N[C@H]4CC[C@H](N5CCN(CC6CC6)CC5)CC4)cc3OC)nc2N1C(C)C [Volasertib (BI 6727)] | 4.92 ± 1.3
CN1CCN(S(=O)(=O)c2ccc(-c3cnc(N)c(C(=O)Nc4cccnc4)n3)cc2)CC1 | -4.29 ± 6.5

Compound | percent reduction in TR-FRET probe signal [%]
COc1cc2c(Nc3ccc(NC(=O)c4ccccc4)cc3)ncnc2cc1OCCCN1CCOCC1 | 4.13 ± 16
COc1cc(OC)c(/C=C/S(=O)(=O)Cc2ccc(OC)c(NCC(=O)[O-])c2)c(OC)c1.[Na+] | -3.78 ± 11
C=CC(=O)Nc1cccc(Nc2nc(Nc3ccc(Oc4ccnc(C(=O)NC)c4)cc3)ncc2F)c1 | -4.93 ± 4.3
Cc1[nH]c(/C=C2\C(=O)Nc3ccc(S(=O)(=O)N(C)c4cccc(Cl)c4)cc32)c(C)c1C(=O)N1CCN(C)CC1 | 34.1 ± 16
Nc1ncnc2c1c(-c1cnc3[nH]ccc3c1)nn2C1CCCC1 | 21.6 ± 20
C=CC(=O)Nc1ccc2ncnc(Nc3ccc(OCc4cccc(F)c4)c(Cl)c3)c2c1.Cc1ccc(S(=O)(=O)O)cc1 | 4.49 ± 7.8
Nc1cccc(-c2cc3c(Oc4cccc(O)c4)ncnc3[nH]2)c1 | 18.7 ± 22
O=C(O)[C@]1(Cc2cccc(Nc3nccs3)n2)CC[C@@H](Oc2cccc(Cl)c2F)CC1 | 19.3 ± 12
Oc1ccc(Nc2nc(-c3ccc(Cl)cc3)cs2)cc1 | -4.54 ± 4.1
COc1cc2c(Oc3ccc(NC(=O)C4(C(=O)Nc5ccc(F)cc5)CC4)cc3F)ccnc2cc1OCCCN1CCOCC1 | 56 ± 11
C=CC(=O)Nc1cccc(Nc2nc(Nc3ccc(N4CCN(C(C)=O)CC4)cc3OC)ncc2C(F)(F)F)c1 | -2.96 ± 7.5
Cc1cc(C(=O)NOCCO)c(Nc2ccc(I)cc2F)n(C)c1=O | 4.03 ± 2.7
Cc1ccc(-n2nc(C(C)(C)C)cc2NC(=O)Nc2ccc(OCCN3CCOCC3)c3ccccc23)cc1 [BIRB 796 (Doramapimod)] | 1.12 ± 5.4
CNC(=O)c1cc(Oc2ccc(NC(=O)Nc3cc(C(C)(C)C)nn3-c3ccc4ncccc4c3)c(F)c2)ccn1 [DCC-2036 (Rebastinib)] | 21.5 ± 15
O=C(/C=C/c1ccc(O)c(O)c1)c1ccc(O)cc1O [Butein] | 4.05 ± 5.4
O=C(NOCC1CC1)c1ccc(F)c(F)c1Nc1ccc(I)cc1Cl | 5.58 ± 12
COc1cc(Nc2ncc(F)c(Nc3ccc4c(n3)NC(=O)C(C)(C)O4)n2)cc(OC)c1OC.O=S(=O)(O)c1ccccc1 | 85.4 ± 8
C1=C/COCc2cc(ccc2OCCN2CCCC2)Nc2nccc(n2)-c2cccc(c2)COC/1 [Pacritinib (SB1518)] | -2.95 ± 9.1
Cc1cc(F)c(Nc2ncnc3cc(OCc4ccccc4)ccc23)cc1O.Cl | 29.8 ± 17
